Measured values as given in PubChem BioAssay.

Molecular target: 6-phosphogluconate dehydrogenase, decarboxylating (Homo sapiens) (UniProt P52209)
Test: inhibition of human phosphogluconate dehydrogenase – biochemical, recombinant enzyme, NADPH absorbance, primary screen (AID 1159550)
Conditions: recombinant 6PGD, NADPH absorbance 341 nm; at 10 µM; hits give high values;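 active = at least 20% inhibition of 6-phosphogluconate dehydrogenase activity; inactive = the rest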

6-phosphogluconate dehydrogenase, decarboxylating (Homo sapiens), sequence (P52209 whole entry, looked up): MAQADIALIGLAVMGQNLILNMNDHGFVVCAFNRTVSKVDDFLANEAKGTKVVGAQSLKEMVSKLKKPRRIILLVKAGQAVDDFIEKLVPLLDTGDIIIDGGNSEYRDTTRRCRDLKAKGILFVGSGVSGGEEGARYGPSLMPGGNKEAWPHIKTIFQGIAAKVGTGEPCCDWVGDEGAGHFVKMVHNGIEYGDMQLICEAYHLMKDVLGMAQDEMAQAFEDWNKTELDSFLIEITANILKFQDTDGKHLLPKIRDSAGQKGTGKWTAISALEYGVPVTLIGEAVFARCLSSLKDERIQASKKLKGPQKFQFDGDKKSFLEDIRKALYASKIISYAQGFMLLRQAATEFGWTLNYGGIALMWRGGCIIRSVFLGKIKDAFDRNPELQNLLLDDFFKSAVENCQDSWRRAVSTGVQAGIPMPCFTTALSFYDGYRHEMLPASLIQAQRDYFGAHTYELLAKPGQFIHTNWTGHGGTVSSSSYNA

inhibition, inactive:
COc1cc([C@@H]2c3cc4c(cc3[C@H](O)[C@H]3COC(=O)[C@@H]23)OCO4)cc(OC)c1OC 1.7%
COc1ccc([C@@H]2CC(=O)c3c(O)cc(O[C@@H]4O[C@H](CO[C@@H]5O[C@@H](C)[C@H](O)[C@@H](O)[C@H]5O)[C@@H](O)[C@H](O)[C@H]4O)cc3O2)cc1O 1.33%
COc1cccc(OC)c1OCCNCC1COc2ccccc2O1 (centres undefined) 18.8%
C[C@H]1O[C@@H](O[C@H]2[C@@H](O)C[C@H](O[C@H]3[C@@H](O)C[C@H](O[C@H]4CC[C@@]5(C)[C@H](CC[C@@H]6[C@@H]5C[C@@H](O)[C@]5(C)[C@@H](C7=CC(=O)OC7)CC[C@]65O)C4)O[C@@H]3C)O[C@@H]2C)C[C@H](O)[C@@H]1O -1.7%
CC1(C)[C@@H](O[C@H]2O[C@H](C(=O)O)[C@@H](O)[C@H](O)[C@H]2O[C@@H]2O[C@H](C(=O)O)[C@@H](O)[C@H](O)[C@H]2O)CC[C@]2(C)[C@H]3C(=O)C=C4[C@@H]5C[C@@](C)(C(=O)O)CC[C@]5(C)CC[C@@]4(C)[C@]3(C)CC[C@@H]12 11%
CCC[C@@H]1C[C@@H](C(=O)N[C@@H]([C@H]2O[C@H](SC)[C@H](O)[C@@H](O)[C@H]2O)[C@@H](C)O)N(C)C1 -15.1%
COc1c(O)cc2c(c1O)[C@@H]1O[C@H](CO)[C@@H](O)[C@H](O)[C@H]1OC2=O 2.56%
O=C(O)C1=CCNCC1 13%
COc1cc2c(c(OC)c1OC)-c1ccc(OC)c(=O)cc1C(NC(C)=O)CC2 (centres undefined) -26.1%
